# Measured values reported in PubChem BioAssay.
# Values joined by “and” are separate entries in the source; they are usually repeats but may differ in a detail not shown here. Identical values can stand only once. Active and inactive are the calls of the source. Unless noted, no stated cut-off is given here; in the data, active means inhibition above about 80%; inactive means the rest.
# Legend:
# [1] = liver-stage malaria parasite load reduction – cell-based, known kinase inhibitor set, luminescence, hepatoma host viability (AID 624392; call rule not given here;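 further: infected cells incubated roughly two days before readout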); settings: Plasmodium liver stage in hepatoma cells, luciferase luminescence, concentration not given here; liver cell % of control: measured here: host liver cell viability; parasite % of control: stronger effect = lower value
# [2] = P. berghei load reduction in hepatocytes – cell-based, HepG2, luciferase luminescence, HepG2 viability, primary screen (AID 624349; in the data active means parasite load remaining mostly below about 12%, no sharp cut-off; inactive means mostly above about 10%;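 further: 100% = mean of DMSO negative control wells on the same plate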); settings: P. berghei liver stage in HepG2, luciferase luminescence, concentration not given here; parasite load remaining: stronger effect = lower value; viability: measured here: HepG2 viability without parasites
# [3] = galactose survival enhancers in mitochondrial complex I cybrids – cell-based, galactose medium, ATP luminescence, primary screen (AID 1645843;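 active means z-score of at least 1.8 in each of two replicates, scored against plate mean and spread of sample wells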;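 further: positive z means more ATP and so rescue of galactose-driven cybrid death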); settings: complex I mutant cybrid cells, 72 h, stronger effect = higher value
# [4] = growth inhibition, single agents and combos, LFS_MB_1R, cell-based, cisplatin or BGB combos, synergistic combos for chromothripsis tumors (AID 1671452); settings: LFS_MB_1R medulloblastoma cells, stronger effect = higher value;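 further: cells exposed for 96 hours before readout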
# [5] = growth inhibition, single agents and combos, CRL2098, cell-based, BGB or cisplatin IC20 combos, synergistic combos for chromothripsis tumors (AID 1671454); settings: CRL2098 osteosarcoma cells, drug combinations, stronger effect = higher value;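 further: cells exposed for 96 h before readout; 0% = vehicle DMSO and 100% = killing by high DMSO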
# [6] = growth inhibition, single agents and combos, HD-MB03, cell-based, BGB or cisplatin IC20 combos, synergistic combos for chromothripsis tumors (AID 1671455; in the data active means inhibition above about 83%;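 further: 0% = vehicle DMSO and 100% = high DMSO as cytotoxic control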); settings: HD-MB03 medulloblastoma cells, stronger effect = higher value
# [7] = growth inhibition, single agents and combos, UWB1.289, cell-based, BGB or cisplatin combos, synergistic combos for chromothripsis tumors (AID 1671456); settings: UWB1.289 ovarian carcinoma cells, stronger effect = higher value;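 further: cells exposed to compound for four days; 0% = vehicle DMSO and 100% = killing by high DMSO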
# [8] = growth inhibition, single agents and combos, LFS_MB_2R, cell-based, cisplatin combos, synergistic combos for chromothripsis tumors (AID 1671457); settings: LFS_MB_2R medulloblastoma cells, stronger effect = higher value;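 further: cells exposed to compound for four days before readout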
# [9] = UWB1.289_BRCA1 ovarian cancer growth, cell-based, BGB or cisplatin combinations (AID 1671459); settings: UWB1.289 BRCA1 ovarian carcinoma, drug combinations, stronger effect = higher value
# [10] = drug combination toxicity in non-malignant astrocytes – cell-based, BGB or cisplatin IC20 combos, cytotoxicity control for chromothriptic childhood tumor combination screen (AID 1671460); settings: Human astrocytes, viability inhibition, drug combinations, at 0.5 µM, stronger effect = higher value;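 further: cells exposed to compounds for 96 hours before viability readout; 0% = vehicle and 100% = killing control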
# [11] = CRL1545 cell growth, single agent and combined, cisplatin and BGB IC20 combos (AID 1671464); settings: CRL1545 osteosarcoma cells, stronger effect = higher value;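 further: cells exposed to compound for 96 hours before readout; 0% = vehicle DMSO and 100% = high DMSO killing control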
# [12] = target: NAD(+) hydrolase SARM1 (Homo sapiens) (UniProt Q6SZW1); experiment: blocking NAD cleavage by SARM1 SAM-TIR – cell lysate, NAD-Glo luminescence (AID 1508614;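 active means compound whose remaining NAD level is above about 45 nM, limit read from the data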); settings: SAM-TIR HEK293T lysate NADase, at 1 µM, stronger effect = higher value
# Chain of NAD(+) hydrolase SARM1 (Homo sapiens) (Q6SZW1 whole entry, looked up, the tested form may be a part): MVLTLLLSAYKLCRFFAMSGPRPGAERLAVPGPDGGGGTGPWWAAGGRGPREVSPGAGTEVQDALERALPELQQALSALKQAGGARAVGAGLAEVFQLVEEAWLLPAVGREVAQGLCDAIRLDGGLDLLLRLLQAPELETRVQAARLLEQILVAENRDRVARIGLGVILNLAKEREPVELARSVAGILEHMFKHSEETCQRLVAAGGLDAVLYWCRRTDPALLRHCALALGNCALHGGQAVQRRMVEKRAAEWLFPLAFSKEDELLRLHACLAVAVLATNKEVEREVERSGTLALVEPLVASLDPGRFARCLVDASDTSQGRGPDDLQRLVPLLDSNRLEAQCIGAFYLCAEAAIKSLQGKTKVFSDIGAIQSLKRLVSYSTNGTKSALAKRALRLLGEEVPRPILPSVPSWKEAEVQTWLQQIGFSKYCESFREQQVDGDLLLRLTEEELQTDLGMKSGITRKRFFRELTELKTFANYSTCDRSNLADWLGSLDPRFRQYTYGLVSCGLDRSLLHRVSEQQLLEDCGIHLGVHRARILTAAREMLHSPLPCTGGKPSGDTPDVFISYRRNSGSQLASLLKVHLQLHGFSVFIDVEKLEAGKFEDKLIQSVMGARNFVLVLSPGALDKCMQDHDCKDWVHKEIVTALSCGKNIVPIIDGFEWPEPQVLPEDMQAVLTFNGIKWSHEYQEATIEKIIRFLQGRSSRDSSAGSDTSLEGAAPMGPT
# [13] = target: Mitogen-activated protein kinase 7 (Homo sapiens) (UniProt Q13164); experiment: Gal4-ERK5 driven luciferase induction – cell-based, HTS, primary screen (AID 1508626;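 active means luciferase signal above three times the same-plate solvent-only control wells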;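 further: luciferase driven by Gal4-ERK5 fusion binding five Gal4 sites before minimal TATA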); settings: HeLa Gal4-ERK5 transactivation, 18 h, at 5 µM, stronger effect = higher value
# Chain of Mitogen-activated protein kinase 7 (Homo sapiens) (Q13164 whole entry, looked up, the tested form may be a part): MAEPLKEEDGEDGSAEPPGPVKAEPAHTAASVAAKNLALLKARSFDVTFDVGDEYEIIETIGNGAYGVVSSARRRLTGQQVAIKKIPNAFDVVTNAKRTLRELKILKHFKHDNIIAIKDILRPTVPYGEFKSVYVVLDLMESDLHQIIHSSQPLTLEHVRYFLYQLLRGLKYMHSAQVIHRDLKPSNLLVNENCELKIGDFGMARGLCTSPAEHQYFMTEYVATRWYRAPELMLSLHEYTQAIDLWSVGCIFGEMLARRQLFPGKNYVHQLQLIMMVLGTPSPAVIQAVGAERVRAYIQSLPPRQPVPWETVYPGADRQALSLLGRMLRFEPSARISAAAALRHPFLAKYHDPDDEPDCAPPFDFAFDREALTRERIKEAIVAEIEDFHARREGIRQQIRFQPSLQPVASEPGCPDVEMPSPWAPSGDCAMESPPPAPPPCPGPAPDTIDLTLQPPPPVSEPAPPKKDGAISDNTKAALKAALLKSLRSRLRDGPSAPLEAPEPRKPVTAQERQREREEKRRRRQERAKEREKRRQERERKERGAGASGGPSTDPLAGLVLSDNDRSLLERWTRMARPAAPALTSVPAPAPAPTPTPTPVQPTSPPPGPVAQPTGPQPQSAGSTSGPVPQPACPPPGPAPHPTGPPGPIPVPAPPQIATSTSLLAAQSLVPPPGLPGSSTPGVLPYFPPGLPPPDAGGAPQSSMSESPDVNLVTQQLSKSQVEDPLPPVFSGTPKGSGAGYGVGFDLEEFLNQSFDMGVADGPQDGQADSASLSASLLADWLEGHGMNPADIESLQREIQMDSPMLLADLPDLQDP
# [14] = compounds altering viability of human ES cells (AID 493140; call rule not given here;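 further: cells exposed to compounds for four days before counting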); settings: human embryonic stem cell survival screen; stronger effect = higher value
# [15] = measured here: combination with BGB IC40, at 0.05 µM
# [16] = measured here: combination with cisplatin, at 0.5 µM
# [17] = measured here: combination with cisplatin, at 5 µM
# [18] = measured here: combination with BGB at IC20, at 0.5 µM
# [19] = measured here: combination with cisplatin at IC20, at 0.5 µM
# [20] = measured here: combo with BGB at IC20, at 0.5 µM
# [21] = measured here: combo with cisplatin at IC20, at 0.5 µM
# [22] = measured here: inhibition with BGB combination, at 0.05 µM
# [23] = measured here: inhibition with cisplatin combination, at 0.05 µM
# [24] = BGB combination, concentration series, at 5 µM
# [25] = cisplatin combination, concentration series, at 5 µM
# [26] = measured here: combo with BGB IC20
# [27] = measured here: combo with cisplatin IC20
# [28] = measured here: with BGB IC20 combination, at 0.5 µM
# [29] = measured here: with cisplatin IC20 combination, at 0.5 µM
structure (smiles),measurement,setting,value
O=C(NCCCNc1nc(Nc2cccc(NC(=O)N3CCCC3)c2)ncc1I)c1cccs1,liver cell % of control,[1],74.4% and 44.5% and 88.3%
same,parasite % of control,[1],0.4% (inactive) and 0.22% (inactive) and 6.81% (inactive)
C=C(c1ccc(C(=O)O)cc1)c1cc2c(cc1C)C(C)(C)CCC2(C)C,parasite load remaining,[2],34.5% (inactive)
same,viability,[2],146%
same,z-score,[3],0.715 (inactive)
Cc1ccc([N+](=O)[O-])cc1S(=O)(=O)N(C)/N=C/c1cnc2ccc(Br)cn12,parasite load remaining,[2],40.5% (inactive)
same,viability,[2],60.2%
same,inhibition,[4]; at 0.5 µM,82.3% (active)
same,inhibition,[4]; [15],-47.5%
same,inhibition,[4]; [16],77.8%
same,inhibition,[4]; [17],97.4%
same,inhibition,[5]; at 0.5 µM,89.7% (active)
same,inhibition,[5]; [18],91.5%
same,inhibition,[5]; [19],95.8%
same,inhibition,[6]; at 0.5 µM,84.2% (active)
same,inhibition,[6]; [20],85%
same,inhibition,[6]; [21],81.5%
same,inhibition,[7]; at 0.5 µM,63.4% (inactive)
same,inhibition,[7]; [22],-17.5%
same,inhibition,[7]; [23],-14.7%
same,inhibition,[8]; at 0.5 µM,63.9% (inactive)
same,inhibition,[8]; [16],63.1%
same,inhibition,[8]; [17],90.7%
same,inhibition,[9]; [24],89.2%
same,inhibition,[9]; at 0.5 µM,73.9% (inactive)
same,inhibition,[9]; [25],92.4%
same,inhibition,[10],83.2% (active)
same,inhibition,[10]; [26],77.8%
same,inhibition,[10]; [27],81.3%
same,inhibition,[11]; at 0.5 µM,96.9% (active)
same,inhibition,[11]; [28],98.1%
same,inhibition,[11]; [29],96.2%
same,inhibition,"[11]; single agent, at 0.05 µM",-27.4%
same,inhibition,"[11]; single agent, at 5 µM",99.9%
CC1(C)O[C@@H]2C[C@H]3[C@@H]4CCC5=CC(=O)C=C[C@]5(C)[C@H]4[C@@H](O)C[C@]3(C)[C@]2(C(=O)CO)O1,remaining NAD,[12],10 nM (inactive)
same,luciferase signal,[13],172 AU (inactive)
O=C(O)CCCc1c[nH]c2ccccc12,z-score,[3],1.11 (inactive)
CO[C@H]1/C=C/O[C@@]2(C)Oc3c(C)c(O)c4c(O)c(c5c(nc6cc(C)ccn65)c4c3C2=O)NC(=O)/C(C)=C\C=C\[C@H](C)[C@H](O)[C@@H](C)[C@@H](O)[C@@H](C)[C@H](OC(C)=O)[C@@H]1C,remaining NAD,[12],10 nM (inactive)
same,luciferase signal,[13],32 AU (inactive)
CC[C@H](CO)Nc1nc(NCc2ccccc2)c2ncn(C(C)C)c2n1,survival,[14],75.1 (inactive)
same,parasite load remaining,[2],29.6% (inactive)
same,viability,[2],68.3%
CN1CCc2c(c3ccccc3n2Cc2ccc(C(=O)NO)cc2)C1,inhibition,[4]; at 0.5 µM,-13.1% (inactive)
same,inhibition,[4]; [15],-12% and -15.8%
same,inhibition,[4]; [16],-23.4% and -23.9%
same,inhibition,[4]; [17],-0.081% and -53.5%
same,inhibition,[5]; at 0.5 µM,21.5% (inactive) and -46.3% (inactive)
same,inhibition,[5]; [18],-14.9% and -43.1%
same,inhibition,[5]; [19],34.9% and -68.1%
same,inhibition,[6]; at 0.5 µM,-1.98% (inactive) and 0.91% (inactive)
same,inhibition,[6]; [20],-6.31% and -10.4%
same,inhibition,[6]; [21],1.42% and 11.7%
same,inhibition,[7]; at 0.5 µM,1.69% (inactive) and 0.65% (inactive)
same,inhibition,[7]; [22],-1.11% and -13.8%
same,inhibition,[7]; [23],3.47% and 1.13%
same,inhibition,[8]; at 0.5 µM,-14.9% (inactive) and -18.4% (inactive)
same,inhibition,[8]; [16],-17.1% and -16.5%
same,inhibition,[8]; [17],-17.1% and 0.035%
same,inhibition,[9]; [24],19.3% and 22.8%
same,inhibition,[9]; at 0.5 µM,-0.05% (inactive) and 2.69% (inactive)
same,inhibition,[9]; [25],23.3% and 11.9%
same,inhibition,[10],-0.01% (inactive) and -0.33% (inactive)
same,inhibition,[10]; [26],5.22% and 4.02%
same,inhibition,[10]; [27],-7.05% and -4.68%
same,inhibition,[11]; at 0.5 µM,17% (inactive) and -23.2% (inactive)
same,inhibition,[11]; [28],-9.72% and -7.89%
same,inhibition,[11]; [29],29.2% and -33%
same,inhibition,"[11]; single agent, at 0.05 µM",-10.6% and -2.77%
same,inhibition,"[11]; single agent, at 5 µM",6.01% and -28.9%
C[C@H]1[C@H](C)CC[C@]2(C(=O)O)CC[C@]3(C)C(=CC[C@@H]4[C@@]5(C)C[C@@H](O)[C@H](O)[C@@](C)(CO)[C@@H]5CC[C@]43C)[C@H]12,luciferase signal,[13],36 AU (inactive)
